This passage reports Potency and outcome results from PubChem BioAssay (Tox21).

A short description of test [1]: qHTS assay to identify small molecule agonists of the sonic hedgehog signaling (Shh) pathway (AID 1259368; calls by dose curve; further: nearly all actives have a fitted effect of over 15% in size; further: potency means the concentration at half of the fitted maximal effect). The method in brief:
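Quantitative high-throughput format using a Gli1-driven firefly luciferase reporter line derived from NIH/3T3 cells. After a 24 hr compound treatment at 37 C and 5% CO2, luminescence reported Gli1 response element activity.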
(In general: Quantitative high-throughput screening tests each substance at several concentrations.)

Test [2] can be described thus: qHTS assay to identify small molecule antagonists of the sonic hedgehog signaling (Shh) pathway (AID 1259369; calls by dose curve; further: nearly all actives have a fitted effect of over 45% in size; further: potency means the concentration at half of the fitted maximal effect). The method in brief: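 Stable Gli1-Luc reporter NIH/3T3 clone; quantitative HTS in stimulated mode with conditioned medium. Luminescence measured after 24hr compound treatment at 37 C.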
Test [3] concerns the target Estrogen receptor beta (Homo sapiens) (UniProt Q92731). Nature of the test: qHTS assay to identify small molecule agonists of the estrogen receptor beta (ER-beta) signaling pathway (AID 1259377; active means well fitted activation curve with a large enough effect in the signal ratio in the repeat runs, not every such curve was filed as active; the % refers to the signal ratio). The method in brief:
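ER-beta-UAS-bla HEK293T cells in medium with 2% charcoal-stripped FBS were exposed to compounds for 16 h at 37C. Beta-lactamase reporter activity was read as fluorescence after 2 h with LiveBLAzer B/G FRET substrate at room temperature.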

A short description of test [4]: qHTS assay to identify small molecule agonists of the estrogen receptor beta (ER-beta) signaling pathway - cell viability counter screen (AID 1259380). Further: nearly all actives have a fitted effect of over 30% in size. In a few lines:
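Steps: plate ER-beta-UAS-bla HEK293T cells, rest 6 hr; add compounds in DMSO; incubate 16 hr at 37C, 5% CO2; add FRET substrate 2 hr; add CellTiter-Glo, wait 30 min at room temperature; read luminescence.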

Test [5] in a line: qHTS assay to identify small molecule antagonists of the estrogen receptor beta (ER-beta) signaling pathway - cell viability counter screen (AID 1259382). Further: series mostly up to about 92 µM; nearly all actives have a fitted effect of over 55% in size. In a few lines:
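Viability is scored by CellTiter-Glo luminescence (30 min, room temperature) in ER-beta-UAS-bla HEK293T wells already read for reporter fluorescence. Compound exposure lasts 16 hr at 37C alongside 1nM 17-beta-estradiol in charcoal-stripped serum medium.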

Test [6] can be described thus: qHTS assay to identify small molecule agonists or antagonists of the thyroid stimulating hormone receptor (TSHR) signaling pathway - wild type cell line counter screen (AID 1259384; calls by dose curve). In a few lines: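 Wild-type Hek293 cells, 800/well, 18 h at 37C, then compound with Ro20-1724 for 30 min RT. cAMP by HTRF (cAMP-d2/anti-cAMP cryptate), 1 h RT, fluorescence read. 15 concentrations, triplicates.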

Test [7] concerns the target Thyrotropin receptor (Homo sapiens) (UniProt P16473). Description: qHTS assay to identify small molecule antagonists of the thyroid stimulating hormone receptor (TSHR) signaling pathway (AID 1259385; calls by dose curve; further: nearly all actives have a fitted effect of over 20% in size). In a few lines: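 TSHR-HEK293 cells (800/well) plated 18 h, then compounds with Ro20-1724 and TSH at 1.5 ng/mL final, 30 min at room temperature. cAMP quantified by HTRF (cAMP-d2/anti-cAMP-cryptate, 1 h); 15 concentrations in triplicate.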

The target in test [8] is Progesterone receptor (Homo sapiens) (UniProt P06401). Nature of the test: qHTS assay to identify small molecule agonists of the progesterone receptor (PR) signaling pathway (AID 1346784; calls by dose curve; further: nearly all actives have a fitted effect of over 30% in size). In a few lines:
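PR-UAS-bla HEK 293T cells (beta-lactamase reporter under UAS) in 2% charcoal-stripped FBS, dosed with 23 nL compound after 6 hr, incubated 16hr at 37C. LiveBLAzer B/G FRET substrate added, fluorescence read after 2 hours.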

For test [9] the target is unchanged. Nature of the test: qHTS assay to identify small molecule antagonists of the progesterone receptor (PR) signaling pathway (AID 1346795; active means well fitted inhibition curve with a large enough effect in the signal ratio in the repeat runs, not every such curve was filed as active; the % refers to the signal ratio; further: potency means the concentration at half of the fitted maximal effect). In a few lines: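 PR-UAS-bla HEK293T cells with beta-lactamase reporter under UAS control, in 2% charcoal-stripped FBS, treated with compounds plus 1 nM promegestone (R5020, final) for 16 hr at 37C. Read-out: FRET beta-lactamase substrate fluorescence after 2 hr at room temperature.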

A short description of test [10]: qHTS assay to identify small molecule agonists of the progesterone receptor (PR) signaling pathway - cell viability counter screen (AID 1346799; calls by dose curve; further: nearly all actives have a fitted effect of over 45% in size). In a few lines:
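Counter screen in the PR-UAS-bla HEK293T wells (2% charcoal-stripped FBS, 16 h compound exposure at 37 C) after the bla read. CellTiter-Glo added, 30 min at room temperature, luminescence read as cell viability.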

Test [11] in a line: qHTS assay to identify small molecule antagonists of the TGF-beta/Smad signaling pathway - cell viability counter screen (AID 1346824). Further: nearly all actives have a fitted effect of over 50% in size. The method in brief:
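SBE-bla HEK 293T cells, incubated overnight, then compound plus 0.25 ng/mL TGF-beta1 (stock added) for 5 hr at 37 C. Viability was read in the same wells by CellTiter-Glo luminescence after 30 min at room temperature.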

Test [12] in a line: qHTS assay to identify small molecule agonists of the TGF-beta/Smad signaling pathway - cell viability counter screen (AID 1346829). Further: top concentration of the series differs between compounds; nearly all actives have a fitted effect of over 45% in size. In a few lines:
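Compound-treated SBE-bla HEK 293T cells (5 hr, 37 C) were assessed for viability with CellTiter-Glo in parallel with the reporter read.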

The nature of test [13]: qHTS assay to identify small molecule agonists of the TGF-beta/Smad signaling pathway (AID 1346859; active means well fitted activation curve with a large enough effect in the signal ratio in the repeat runs, not every such curve was filed as active; the % refers to the signal ratio; further: series mostly up to about 77 µM). The method in brief: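 SBE-bla HEK293T cells plated overnight, then compound exposure for 5 h at 37 C. Beta-lactamase reporter read with LiveBLAzer B/G FRET substrate after 2 h at room temperature, fluorescence at 405 nm excitation, 460/530 nm emission.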
Test [14] deals with Thyrotropin-releasing hormone receptor (Homo sapiens) (UniProt P34981). Nature of the test: qHTS assay to identify small molecule antagonists of the thyrotropin-releasing hormone receptor (TRHR) signaling pathway (AID 1346877; active means well fitted inhibition curve with a large enough effect in the repeat runs, not every such curve was filed as active; further: series mostly up to about 51 µM). In a few lines: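 Kinetic fluorescence (3 min, 1 s resolution) following stimulation with TRH at 1 nM final; HEK293 cells bearing human TRHR; 5 min compound preincubation at RT; concentration-response over 15 points, triplicates.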

Test [15] can be described thus: qHTS assay to identify small molecule agonists of the androgen receptor (AR) signaling pathway in the presence of an antagonist - cell viability counter screen (AID 1259379).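 Further: MDA-kb2 human breast cancer cells carrying an MMTV luciferase reporter; series mostly up to about 92 µM; nearly all actives have a fitted effect of over 25% in size.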 The method in brief: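 Nilutamide-containing (3.0uM final) MDA-kb2 cultures, 3,000 cells/well, were treated with compounds across 15 concentrations. After 16 hr at 37C with no CO2, cell viability was determined by CellTiter-Fluor fluorescence in the luciferase assay wells.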

The nature of test [16]: qHTS assay to identify small molecule agonists of the estrogen receptor alpha (ER-alpha) signaling pathway in the presence of an antagonist - cell viability counter screen (AID 1259386).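 Further: series mostly up to about 92 µM; cells exposed to compounds for 22 h at 37 °C before the viability read; nearly all actives have a fitted effect of over 30% in size.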 The method in brief: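 In this counter screen, compound effects on VM7Luc4E2 viability were tested in the presence of the antagonist ICI-182,780 at 10.0nM final. Compounds were dosed at 15 concentrations, exposure lasted 22hr, and the CellTiter-Fluor signal was read.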

Test [17] is described as follows: qHTS assay to identify small molecule antagonists of the progesterone receptor (PR) signaling pathway - cell viability counter screen (AID 1346798). Further: series mostly up to about 92 µM; nearly all actives have a fitted effect of over 50% in size. In a few lines: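 PR-UAS-bla HEK293T cells, 3,000/well in 2% charcoal-stripped FBS medium, dosed with compounds plus R5020 agonist and incubated 16 h at 37C. Viability then measured in the same wells by CellTiter-Glo luminescence after 30 min at RT.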

Test [18] addresses Estrogen receptor (Homo sapiens) (UniProt P03372). Nature of the test: qHTS assay to identify small molecule agonists of the estrogen receptor alpha (ER-alpha) signaling pathway in the presence of an antagonist (AID 1259383; calls by dose curve; further: top concentration of the series differs between compounds; nearly all actives have a fitted effect of over 15% in size). In a few lines: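 Readout was ERE-driven luciferase luminescence in VM7Luc4E2 cells, which express full-length ER-alpha endogenously. Compounds were tested at 15 concentrations for 22hr alongside 10.0nM ICI-182,780 (final concentration).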

Test [19] has as its target Estrogen receptor beta (Homo sapiens) (UniProt Q92731). Description: qHTS assay to identify small molecule antagonists of the estrogen receptor beta (ER-beta) signaling pathway (AID 1259378; active means well fitted inhibition curve with a large enough effect in the signal ratio in the repeat runs, not every such curve was filed as active; the % refers to the signal ratio). In a few lines:
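ER-beta-UAS-bla HEK293T cells in 2% charcoal-stripped FBS medium treated with compound plus 1nM final 17-beta-estradiol for 16 hr at 37C. Beta-lactamase reporter read by FRET substrate fluorescence after 2 hours at room temperature.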

In test [20] the target is Androgen receptor (Homo sapiens) (UniProt P10275). Nature of the test: qHTS assay to identify small molecule agonists of the androgen receptor (AR) signaling pathway in the presence of an antagonist (AID 1259381; calls by dose curve; further: nearly all actives have a fitted effect of over 15% in size). In a few lines:
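Reporter-gene luminescence from MDA-kb2 cells exposed 16hr at 37C (0% CO2) to 15-point compound titrations with 3.0uM final nilutamide as AR antagonist.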

“And” between values parts separate entries of the source, which are not always exact repeats. Equal values may be shown once. Inconclusive results are not listed. Where a structure was tested more than once in an assay, its records may differ in their call. The source made the active and inactive calls. Unless noted, the call rests on the fitted dose curve; in most records, active means well fitted curve in the direction sought with a large enough effect in the repeat runs; inconclusive means weak or mixed curves; inactive means no such curve, though single readings can be large; an effect the other way counts as inactive or inconclusive.

Sequence of Thyrotropin-releasing hormone receptor (Homo sapiens) (P34981 whole entry, looked up): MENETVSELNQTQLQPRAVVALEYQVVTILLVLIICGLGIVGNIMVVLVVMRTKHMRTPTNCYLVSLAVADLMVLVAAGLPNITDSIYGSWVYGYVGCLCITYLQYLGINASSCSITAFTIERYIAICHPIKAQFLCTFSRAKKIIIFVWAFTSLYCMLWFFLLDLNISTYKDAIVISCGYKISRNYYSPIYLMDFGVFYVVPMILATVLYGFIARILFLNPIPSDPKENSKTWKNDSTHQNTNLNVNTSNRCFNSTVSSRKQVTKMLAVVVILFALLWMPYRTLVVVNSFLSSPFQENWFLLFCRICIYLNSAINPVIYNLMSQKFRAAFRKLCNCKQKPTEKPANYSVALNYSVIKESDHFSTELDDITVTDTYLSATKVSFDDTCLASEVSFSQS
Sequence of Estrogen receptor (Homo sapiens) (P03372 whole entry, looked up): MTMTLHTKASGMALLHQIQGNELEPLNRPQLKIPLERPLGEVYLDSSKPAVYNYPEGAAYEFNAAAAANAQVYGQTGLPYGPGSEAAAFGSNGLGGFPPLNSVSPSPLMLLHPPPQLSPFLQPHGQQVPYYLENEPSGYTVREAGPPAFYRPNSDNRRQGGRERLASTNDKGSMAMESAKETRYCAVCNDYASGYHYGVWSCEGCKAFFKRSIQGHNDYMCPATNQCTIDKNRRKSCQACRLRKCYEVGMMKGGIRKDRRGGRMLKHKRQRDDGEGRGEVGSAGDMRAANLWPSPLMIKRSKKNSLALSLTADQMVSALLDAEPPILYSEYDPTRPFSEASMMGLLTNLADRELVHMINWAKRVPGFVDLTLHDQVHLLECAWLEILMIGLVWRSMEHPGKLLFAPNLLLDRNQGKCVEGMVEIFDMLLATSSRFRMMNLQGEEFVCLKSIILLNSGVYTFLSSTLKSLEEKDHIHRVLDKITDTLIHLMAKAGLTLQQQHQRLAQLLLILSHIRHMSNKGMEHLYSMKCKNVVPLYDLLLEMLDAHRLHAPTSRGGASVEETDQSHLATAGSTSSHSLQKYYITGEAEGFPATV
Sequence of Thyrotropin receptor (Homo sapiens) (P16473 whole entry, looked up): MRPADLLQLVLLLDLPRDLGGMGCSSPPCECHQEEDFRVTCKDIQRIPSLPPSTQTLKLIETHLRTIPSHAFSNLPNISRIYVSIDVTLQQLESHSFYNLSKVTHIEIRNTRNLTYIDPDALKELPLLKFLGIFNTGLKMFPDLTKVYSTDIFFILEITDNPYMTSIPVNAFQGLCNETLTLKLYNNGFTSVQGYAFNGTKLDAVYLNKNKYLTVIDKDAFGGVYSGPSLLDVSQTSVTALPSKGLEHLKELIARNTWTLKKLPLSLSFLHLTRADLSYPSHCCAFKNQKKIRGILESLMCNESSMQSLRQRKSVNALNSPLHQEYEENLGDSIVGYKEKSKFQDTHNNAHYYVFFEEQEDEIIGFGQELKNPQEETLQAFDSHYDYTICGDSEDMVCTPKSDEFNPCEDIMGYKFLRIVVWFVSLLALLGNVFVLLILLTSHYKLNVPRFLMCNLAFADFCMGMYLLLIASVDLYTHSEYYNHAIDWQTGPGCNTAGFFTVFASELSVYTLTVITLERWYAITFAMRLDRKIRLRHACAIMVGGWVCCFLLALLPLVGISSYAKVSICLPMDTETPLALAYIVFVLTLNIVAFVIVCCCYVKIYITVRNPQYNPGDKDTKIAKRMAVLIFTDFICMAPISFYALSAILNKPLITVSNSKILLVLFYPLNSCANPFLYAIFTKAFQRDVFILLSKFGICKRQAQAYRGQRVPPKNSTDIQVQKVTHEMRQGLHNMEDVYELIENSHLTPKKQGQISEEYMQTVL
Sequence of Estrogen receptor beta (Homo sapiens) (Q92731 whole entry, looked up): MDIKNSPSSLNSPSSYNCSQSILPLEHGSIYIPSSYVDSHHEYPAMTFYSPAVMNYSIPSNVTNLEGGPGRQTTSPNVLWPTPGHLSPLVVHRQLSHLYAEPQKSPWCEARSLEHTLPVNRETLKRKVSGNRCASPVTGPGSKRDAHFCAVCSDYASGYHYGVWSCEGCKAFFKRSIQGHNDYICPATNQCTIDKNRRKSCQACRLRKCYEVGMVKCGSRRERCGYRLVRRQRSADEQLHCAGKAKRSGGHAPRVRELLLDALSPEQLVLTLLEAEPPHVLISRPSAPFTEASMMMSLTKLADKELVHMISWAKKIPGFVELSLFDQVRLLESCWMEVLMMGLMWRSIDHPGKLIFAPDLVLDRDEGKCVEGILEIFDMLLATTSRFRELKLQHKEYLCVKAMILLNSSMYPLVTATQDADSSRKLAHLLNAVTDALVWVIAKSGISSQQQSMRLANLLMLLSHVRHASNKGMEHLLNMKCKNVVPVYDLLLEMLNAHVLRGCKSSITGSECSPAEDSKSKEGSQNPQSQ
Sequence of Progesterone receptor (Homo sapiens) (P06401 whole entry, looked up): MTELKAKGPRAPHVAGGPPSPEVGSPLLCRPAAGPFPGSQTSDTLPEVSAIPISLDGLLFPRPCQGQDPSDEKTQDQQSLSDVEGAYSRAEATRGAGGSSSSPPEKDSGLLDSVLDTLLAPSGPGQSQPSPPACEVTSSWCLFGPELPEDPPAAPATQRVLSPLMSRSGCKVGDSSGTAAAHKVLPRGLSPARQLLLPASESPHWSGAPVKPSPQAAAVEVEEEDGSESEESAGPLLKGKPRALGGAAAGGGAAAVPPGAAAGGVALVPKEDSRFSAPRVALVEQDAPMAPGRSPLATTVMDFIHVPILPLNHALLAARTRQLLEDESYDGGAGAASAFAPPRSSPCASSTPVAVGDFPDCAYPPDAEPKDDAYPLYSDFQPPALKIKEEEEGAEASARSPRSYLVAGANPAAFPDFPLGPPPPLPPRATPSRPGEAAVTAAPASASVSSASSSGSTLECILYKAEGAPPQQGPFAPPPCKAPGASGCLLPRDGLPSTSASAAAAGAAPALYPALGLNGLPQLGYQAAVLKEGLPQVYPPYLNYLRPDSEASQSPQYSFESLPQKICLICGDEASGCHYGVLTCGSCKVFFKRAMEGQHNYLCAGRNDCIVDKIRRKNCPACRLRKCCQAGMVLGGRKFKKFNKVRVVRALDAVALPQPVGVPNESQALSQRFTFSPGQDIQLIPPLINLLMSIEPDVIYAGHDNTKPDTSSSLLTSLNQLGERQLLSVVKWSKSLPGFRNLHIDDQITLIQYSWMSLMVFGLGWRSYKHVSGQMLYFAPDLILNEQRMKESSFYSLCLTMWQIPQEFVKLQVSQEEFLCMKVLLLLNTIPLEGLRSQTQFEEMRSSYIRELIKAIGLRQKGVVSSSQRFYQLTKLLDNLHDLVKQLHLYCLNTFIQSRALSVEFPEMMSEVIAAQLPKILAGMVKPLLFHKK
Sequence of Androgen receptor (Homo sapiens) (P10275 whole entry, looked up): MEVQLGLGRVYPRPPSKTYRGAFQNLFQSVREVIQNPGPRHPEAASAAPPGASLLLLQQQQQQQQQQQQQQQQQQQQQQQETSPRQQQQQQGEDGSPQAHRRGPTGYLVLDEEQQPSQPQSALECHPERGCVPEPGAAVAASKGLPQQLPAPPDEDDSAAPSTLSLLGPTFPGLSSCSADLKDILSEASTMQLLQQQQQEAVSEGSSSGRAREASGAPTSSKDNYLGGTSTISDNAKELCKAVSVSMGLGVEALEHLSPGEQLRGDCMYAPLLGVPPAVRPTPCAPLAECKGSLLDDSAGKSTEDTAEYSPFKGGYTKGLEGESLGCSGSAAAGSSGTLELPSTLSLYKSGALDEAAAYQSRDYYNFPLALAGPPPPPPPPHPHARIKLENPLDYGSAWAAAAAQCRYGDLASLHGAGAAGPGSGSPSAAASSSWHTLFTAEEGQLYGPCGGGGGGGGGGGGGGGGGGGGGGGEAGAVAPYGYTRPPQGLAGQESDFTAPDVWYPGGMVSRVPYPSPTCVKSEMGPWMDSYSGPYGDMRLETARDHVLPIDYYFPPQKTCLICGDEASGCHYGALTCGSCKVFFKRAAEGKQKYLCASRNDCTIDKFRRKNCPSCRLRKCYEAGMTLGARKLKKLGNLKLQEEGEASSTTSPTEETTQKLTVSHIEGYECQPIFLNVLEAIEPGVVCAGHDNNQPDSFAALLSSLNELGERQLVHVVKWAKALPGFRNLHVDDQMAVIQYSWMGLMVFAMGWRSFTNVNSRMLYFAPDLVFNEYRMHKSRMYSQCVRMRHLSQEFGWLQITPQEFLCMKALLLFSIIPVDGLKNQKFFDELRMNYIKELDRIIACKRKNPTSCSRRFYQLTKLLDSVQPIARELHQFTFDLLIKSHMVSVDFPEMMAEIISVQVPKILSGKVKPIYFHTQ

For the molecule `CN(C)c1ccc(C(=O)c2ccc(N(C)C)cc2)cc1`, the Potency result in test [1], in [3], in [4], in [5], in test [8] and in test [10] was “inactive” throughout. Besides, the Potency result in test [11], in [12] and in test [14] was “inactive” each time. Also, the Potency entry is “inactive and 24.3 µM (active)” in test [2]; 27.3 µM (active) in test [9]. Moreover, the molecule was called inactive in test [6], in [7] and in test [13].
On to `CCC(C)c1ccc(O)cc1` (configuration not stated), for which the Potency result in [1], in test [2], in [3], in test [15], in test [5] and in test [16] was “inactive” throughout. The Potency entry in [8], in test [9], in test [17], in test [10], in test [11] and in test [12] was “inactive” in each case. Besides, in [14], the Potency entry is “inactive”. In addition, the outcome in test [13] was inactive.
For the molecule `Cc1ccc(N)c(N)c1`, the Potency was 1.73 µM (active) and 1.54 µM (active) in test [1]; 24.4 µM (active) in test [2]. For the same molecule, the Potency entry in [3], in test [15], in test [4], in test [5], in test [16] and in [8] was “inactive” throughout. For the same molecule, the Potency result in test [10], in test [11] and in test [12] was “inactive” each time. The molecule was classed as inactive in test [6] and in [13].
Take `COC(=O)c1sccc1S(=O)(=O)NC(=O)Nc1nc(C)nc(OC)n1`: the Potency result in [1], in test [2], in test [3], in test [15], in [4] and in test [18] was “inactive” each time. Moreover, the Potency result in test [16], in test [9], in test [17], in test [10], in [11] and in test [12] was “inactive” throughout. Besides, the Potency result in test [14] is “inactive”. Further, the call in [6], in [7] and in [13] was inactive.
`CC1(C)C(C=C(Cl)Cl)C1C(=O)OC(C#N)c1cccc(Oc2ccccc2)c1` (configuration not stated): the Potency entry in [1], in [2], in [3], in test [15], in [5] and in test [18] was “inactive” each time. Moreover, the Potency result in [16], in [17], in test [10], in [11], in test [12] and in test [14] was “inactive” each time. The result in test [6], in test [7] and in test [13] was inactive.
For `CCC(C)(C)c1ccc(O)cc1`, the Potency entry in test [1], in test [2], in test [19], in test [15], in test [4] and in test [5] was “inactive” throughout. Also, the Potency result in [18], in test [16], in test [8], in test [9], in test [17] and in [10] was “inactive” throughout. Moreover, the Potency entry in test [11], in test [12] and in [14] was “inactive” each time. In addition, the outcome in test [6], in test [7] and in test [13] was inactive.
Regarding `CCCCC(CC)COC(=O)c1ccc(C(=O)OCC(CC)CCCC)c(C(=O)OCC(CC)CCCC)c1` (configuration not stated), the Potency entry in test [1], in [2], in [15], in test [4], in [20] and in [5] was “inactive” throughout. Moreover, the Potency entry in test [16], in [8], in test [9], in test [17], in test [10] and in test [11] was “inactive” each time. Further, the Potency entry in [12] and in [14] was “inactive” throughout. The call in test [6], in [7] and in test [13] was inactive.
